# Assay results reported in ChEMBL document CHEMBL1961873, “Compounds: GSK PKIS; Assays: Nanosyn kinase panel” (2012).
# Legend:
# [1] = molecular target: Sphingosine kinase 1 (Homo sapiens) (UniProt Q9NYA1); conditions: at 1 µM;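 also: mean SPHK1 inhibition value reported from the GSK PKIS kinase panel screen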
# [2] = molecular target: T1, Sphingosine kinase 2 (Homo sapiens) (UniProt Q9NRA0); conditions: at 0.1 µM
# T1 sequence (whole entry): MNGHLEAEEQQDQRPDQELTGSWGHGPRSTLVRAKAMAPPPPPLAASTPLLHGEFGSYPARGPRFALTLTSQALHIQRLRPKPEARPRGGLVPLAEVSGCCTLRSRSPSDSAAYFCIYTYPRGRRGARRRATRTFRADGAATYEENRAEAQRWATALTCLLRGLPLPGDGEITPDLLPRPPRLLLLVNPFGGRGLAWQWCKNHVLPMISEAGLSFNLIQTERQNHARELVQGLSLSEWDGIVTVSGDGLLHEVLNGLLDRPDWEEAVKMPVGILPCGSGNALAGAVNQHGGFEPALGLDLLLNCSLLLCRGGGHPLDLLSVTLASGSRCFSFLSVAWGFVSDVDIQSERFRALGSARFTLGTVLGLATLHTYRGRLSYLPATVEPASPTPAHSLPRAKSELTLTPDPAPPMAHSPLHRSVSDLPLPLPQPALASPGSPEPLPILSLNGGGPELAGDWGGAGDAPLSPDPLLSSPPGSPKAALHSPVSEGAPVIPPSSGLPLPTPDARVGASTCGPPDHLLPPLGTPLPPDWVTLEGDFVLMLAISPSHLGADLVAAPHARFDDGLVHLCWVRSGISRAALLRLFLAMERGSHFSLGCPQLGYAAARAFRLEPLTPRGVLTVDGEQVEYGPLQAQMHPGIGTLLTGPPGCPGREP
# [3] = molecular target: T1, Sphingosine kinase 2 (Homo sapiens); conditions: at 1 µM
# [4] = molecular target: Casein kinase II subunit alpha (Homo sapiens) (UniProt P68400); conditions: at 0.1 µM
# Casein kinase II subunit alpha (Homo sapiens), sequence (P68400 whole entry, looked up): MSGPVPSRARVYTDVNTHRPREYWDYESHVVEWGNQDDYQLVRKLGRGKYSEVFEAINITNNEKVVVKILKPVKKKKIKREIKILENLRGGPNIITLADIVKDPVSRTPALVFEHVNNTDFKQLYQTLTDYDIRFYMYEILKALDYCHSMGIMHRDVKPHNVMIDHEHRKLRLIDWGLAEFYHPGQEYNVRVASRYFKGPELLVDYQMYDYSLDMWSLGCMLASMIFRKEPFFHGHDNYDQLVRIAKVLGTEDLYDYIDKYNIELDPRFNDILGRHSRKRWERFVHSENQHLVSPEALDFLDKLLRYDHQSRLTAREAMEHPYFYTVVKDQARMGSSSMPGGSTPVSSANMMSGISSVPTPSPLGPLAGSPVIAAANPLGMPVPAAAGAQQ
# [5] = molecular target: Casein kinase II subunit alpha (Homo sapiens) (UniProt P68400); conditions: at 1 µM
# [6] = molecular target: T2, Inhibitor of nuclear factor kappa-B kinase subunit alpha (Homo sapiens) (UniProt O15111); conditions: at 0.1 µM
# T2 sequence (whole entry): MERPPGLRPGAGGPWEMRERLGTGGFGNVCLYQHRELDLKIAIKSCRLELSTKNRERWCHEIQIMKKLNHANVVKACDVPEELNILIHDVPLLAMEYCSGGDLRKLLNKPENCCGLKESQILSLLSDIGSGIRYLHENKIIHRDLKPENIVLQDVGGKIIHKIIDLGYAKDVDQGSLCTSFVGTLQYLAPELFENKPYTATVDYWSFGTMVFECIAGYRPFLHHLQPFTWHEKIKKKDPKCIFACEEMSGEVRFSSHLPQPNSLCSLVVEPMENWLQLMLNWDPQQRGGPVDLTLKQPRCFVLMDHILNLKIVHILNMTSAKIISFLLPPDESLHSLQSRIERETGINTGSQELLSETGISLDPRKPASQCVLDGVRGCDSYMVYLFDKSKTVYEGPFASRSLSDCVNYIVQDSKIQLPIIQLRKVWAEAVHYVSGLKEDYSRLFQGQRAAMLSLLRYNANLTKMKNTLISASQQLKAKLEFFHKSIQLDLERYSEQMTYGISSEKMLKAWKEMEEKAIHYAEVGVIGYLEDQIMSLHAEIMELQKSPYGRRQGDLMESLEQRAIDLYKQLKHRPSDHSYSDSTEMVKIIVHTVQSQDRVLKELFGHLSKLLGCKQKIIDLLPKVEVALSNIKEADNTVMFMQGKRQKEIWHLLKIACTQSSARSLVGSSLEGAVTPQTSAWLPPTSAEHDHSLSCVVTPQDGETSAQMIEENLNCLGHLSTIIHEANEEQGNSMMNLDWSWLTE
# [7] = molecular target: T2, Inhibitor of nuclear factor kappa-B kinase subunit alpha (Homo sapiens); conditions: at 1 µM
# [8] = molecular target: T3, Inhibitor of nuclear factor kappa-B kinase subunit beta (Homo sapiens) (UniProt O14920); conditions: at 0.1 µM
# T3 sequence (whole entry): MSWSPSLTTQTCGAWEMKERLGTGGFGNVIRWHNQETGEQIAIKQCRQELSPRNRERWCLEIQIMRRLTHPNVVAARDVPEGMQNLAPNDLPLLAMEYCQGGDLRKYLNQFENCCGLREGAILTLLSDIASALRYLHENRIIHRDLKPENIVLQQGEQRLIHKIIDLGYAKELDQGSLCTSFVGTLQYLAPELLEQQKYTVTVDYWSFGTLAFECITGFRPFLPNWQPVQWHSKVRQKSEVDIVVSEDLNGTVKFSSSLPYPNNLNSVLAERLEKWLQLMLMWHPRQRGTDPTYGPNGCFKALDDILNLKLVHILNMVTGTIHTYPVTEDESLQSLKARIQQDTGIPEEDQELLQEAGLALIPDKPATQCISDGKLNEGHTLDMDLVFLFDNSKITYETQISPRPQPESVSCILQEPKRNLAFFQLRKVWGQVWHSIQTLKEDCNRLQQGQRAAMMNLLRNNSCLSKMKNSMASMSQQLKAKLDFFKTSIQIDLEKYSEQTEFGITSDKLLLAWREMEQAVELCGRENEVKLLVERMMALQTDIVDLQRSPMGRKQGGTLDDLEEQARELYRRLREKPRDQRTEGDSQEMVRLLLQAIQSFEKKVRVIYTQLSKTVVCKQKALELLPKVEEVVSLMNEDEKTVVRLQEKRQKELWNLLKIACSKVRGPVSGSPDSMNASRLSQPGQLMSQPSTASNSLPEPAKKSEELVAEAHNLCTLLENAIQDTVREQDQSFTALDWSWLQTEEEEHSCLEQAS
# [9] = molecular target: T3, Inhibitor of nuclear factor kappa-B kinase subunit beta (Homo sapiens); conditions: at 1 µM
# [10] = molecular target: T4, Inhibitor of nuclear factor kappa-B kinase subunit epsilon (Homo sapiens) (UniProt Q14164); conditions: at 0.1 µM
# T4 sequence (whole entry): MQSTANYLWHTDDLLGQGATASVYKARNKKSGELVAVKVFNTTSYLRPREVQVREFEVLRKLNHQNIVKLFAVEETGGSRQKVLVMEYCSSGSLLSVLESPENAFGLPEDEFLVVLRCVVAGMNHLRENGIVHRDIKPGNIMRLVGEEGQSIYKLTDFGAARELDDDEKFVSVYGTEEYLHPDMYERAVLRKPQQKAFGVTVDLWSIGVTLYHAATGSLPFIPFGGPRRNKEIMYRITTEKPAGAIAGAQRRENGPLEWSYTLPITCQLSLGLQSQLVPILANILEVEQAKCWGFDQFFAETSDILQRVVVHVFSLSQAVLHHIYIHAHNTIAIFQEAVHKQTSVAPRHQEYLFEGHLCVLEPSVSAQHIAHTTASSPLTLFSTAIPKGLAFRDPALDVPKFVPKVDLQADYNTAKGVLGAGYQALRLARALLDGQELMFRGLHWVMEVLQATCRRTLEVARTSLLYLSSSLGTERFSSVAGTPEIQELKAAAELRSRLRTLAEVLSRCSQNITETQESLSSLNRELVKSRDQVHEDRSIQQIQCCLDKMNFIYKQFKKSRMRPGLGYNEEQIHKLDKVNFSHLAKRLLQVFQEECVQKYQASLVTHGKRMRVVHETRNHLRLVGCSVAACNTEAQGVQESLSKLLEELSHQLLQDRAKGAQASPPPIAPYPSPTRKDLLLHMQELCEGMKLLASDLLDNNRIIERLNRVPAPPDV
# [11] = molecular target: T4, Inhibitor of nuclear factor kappa-B kinase subunit epsilon (Homo sapiens); conditions: at 1 µM
# [12] = molecular target: T5, Serine/threonine-protein kinase Nek1 (Homo sapiens) (UniProt Q96PY6); conditions: at 0.1 µM
# T5 sequence (whole entry): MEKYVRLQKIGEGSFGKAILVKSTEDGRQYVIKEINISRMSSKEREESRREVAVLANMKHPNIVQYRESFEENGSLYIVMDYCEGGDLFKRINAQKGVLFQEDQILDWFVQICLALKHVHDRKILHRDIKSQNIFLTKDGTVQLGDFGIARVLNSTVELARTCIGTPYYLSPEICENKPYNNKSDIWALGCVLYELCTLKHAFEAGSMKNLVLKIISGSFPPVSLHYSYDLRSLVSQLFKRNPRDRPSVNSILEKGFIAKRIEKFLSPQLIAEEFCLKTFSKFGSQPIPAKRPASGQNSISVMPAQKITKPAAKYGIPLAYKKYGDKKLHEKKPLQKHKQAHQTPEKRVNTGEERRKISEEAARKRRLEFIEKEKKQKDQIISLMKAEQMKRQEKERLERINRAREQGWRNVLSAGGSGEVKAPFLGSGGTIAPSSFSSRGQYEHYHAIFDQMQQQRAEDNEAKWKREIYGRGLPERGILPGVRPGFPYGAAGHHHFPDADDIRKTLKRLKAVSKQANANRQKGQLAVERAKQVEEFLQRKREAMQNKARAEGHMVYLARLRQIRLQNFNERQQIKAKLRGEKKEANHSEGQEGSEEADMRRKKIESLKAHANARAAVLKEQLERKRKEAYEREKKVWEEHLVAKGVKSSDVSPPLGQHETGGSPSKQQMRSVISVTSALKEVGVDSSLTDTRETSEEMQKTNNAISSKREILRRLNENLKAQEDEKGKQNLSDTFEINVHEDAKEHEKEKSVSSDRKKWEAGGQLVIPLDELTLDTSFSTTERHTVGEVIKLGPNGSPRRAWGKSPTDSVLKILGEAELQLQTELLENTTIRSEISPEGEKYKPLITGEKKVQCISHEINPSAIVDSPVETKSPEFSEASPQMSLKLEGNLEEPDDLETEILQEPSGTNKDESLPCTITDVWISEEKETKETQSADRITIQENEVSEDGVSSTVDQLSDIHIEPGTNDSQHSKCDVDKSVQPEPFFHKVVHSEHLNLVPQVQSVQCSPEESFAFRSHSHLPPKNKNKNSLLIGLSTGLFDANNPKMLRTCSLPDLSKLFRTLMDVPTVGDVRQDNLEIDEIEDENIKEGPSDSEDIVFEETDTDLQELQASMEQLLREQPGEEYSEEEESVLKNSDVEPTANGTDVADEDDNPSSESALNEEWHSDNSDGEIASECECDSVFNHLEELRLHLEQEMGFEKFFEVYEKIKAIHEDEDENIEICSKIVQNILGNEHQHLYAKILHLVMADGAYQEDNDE
# [13] = molecular target: T5, Serine/threonine-protein kinase Nek1 (Homo sapiens); conditions: at 1 µM
# [14] = molecular target: T6, Serine/threonine-protein kinase Nek2 (Homo sapiens) (UniProt P51955); conditions: at 0.1 µM
# T6 sequence (whole entry): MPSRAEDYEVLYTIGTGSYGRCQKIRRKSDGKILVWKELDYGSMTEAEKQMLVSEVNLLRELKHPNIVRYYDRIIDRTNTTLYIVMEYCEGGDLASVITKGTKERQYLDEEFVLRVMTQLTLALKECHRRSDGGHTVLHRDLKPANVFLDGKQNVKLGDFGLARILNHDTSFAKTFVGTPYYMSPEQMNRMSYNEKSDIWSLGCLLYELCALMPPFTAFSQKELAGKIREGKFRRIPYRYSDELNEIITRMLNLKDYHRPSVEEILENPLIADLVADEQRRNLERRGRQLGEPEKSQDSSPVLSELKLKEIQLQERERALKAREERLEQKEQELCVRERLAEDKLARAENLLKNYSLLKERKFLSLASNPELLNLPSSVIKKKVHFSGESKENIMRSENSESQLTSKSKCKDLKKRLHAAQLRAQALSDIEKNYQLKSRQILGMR
# [15] = molecular target: T6, Serine/threonine-protein kinase Nek2 (Homo sapiens); conditions: at 1 µM
# [16] = molecular target: Serine/threonine-protein kinase Nek6 (Homo sapiens) (UniProt Q9HC98); conditions: at 0.1 µM
# Serine/threonine-protein kinase Nek6 (Homo sapiens), sequence (Q9HC98 whole entry): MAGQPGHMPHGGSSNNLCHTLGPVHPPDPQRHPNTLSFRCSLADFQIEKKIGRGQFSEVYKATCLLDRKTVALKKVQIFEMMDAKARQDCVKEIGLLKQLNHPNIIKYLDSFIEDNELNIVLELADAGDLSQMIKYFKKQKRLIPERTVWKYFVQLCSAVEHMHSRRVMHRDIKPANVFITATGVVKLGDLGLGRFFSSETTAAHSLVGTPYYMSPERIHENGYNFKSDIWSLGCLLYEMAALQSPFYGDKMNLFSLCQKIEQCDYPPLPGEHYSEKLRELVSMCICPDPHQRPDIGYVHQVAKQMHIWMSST
# [17] = molecular target: Serine/threonine-protein kinase Nek6 (Homo sapiens) (UniProt Q9HC98); conditions: at 1 µM
# [18] = molecular target: Serine/threonine-protein kinase Nek7 (Homo sapiens) (UniProt Q8TDX7); conditions: at 0.1 µM
# Serine/threonine-protein kinase Nek7 (Homo sapiens), sequence (Q8TDX7 whole entry, looked up): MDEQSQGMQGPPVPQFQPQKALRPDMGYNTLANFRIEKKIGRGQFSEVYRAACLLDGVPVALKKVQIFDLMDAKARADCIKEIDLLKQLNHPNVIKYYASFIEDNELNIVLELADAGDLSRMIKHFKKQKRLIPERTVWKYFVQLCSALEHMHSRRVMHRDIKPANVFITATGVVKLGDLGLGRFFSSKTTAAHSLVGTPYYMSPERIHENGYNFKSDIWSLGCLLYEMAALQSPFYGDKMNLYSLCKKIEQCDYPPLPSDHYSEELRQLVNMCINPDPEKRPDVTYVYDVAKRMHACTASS
# [19] = molecular target: Serine/threonine-protein kinase Nek7 (Homo sapiens) (UniProt Q8TDX7); conditions: at 1 µM
# [20] = molecular target: T7, Serine/threonine-protein kinase Nek9 (Homo sapiens) (UniProt Q8TD19); conditions: at 0.1 µM;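 also: reported value is the mean percent inhibition of NEK9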
# T7 sequence (whole entry): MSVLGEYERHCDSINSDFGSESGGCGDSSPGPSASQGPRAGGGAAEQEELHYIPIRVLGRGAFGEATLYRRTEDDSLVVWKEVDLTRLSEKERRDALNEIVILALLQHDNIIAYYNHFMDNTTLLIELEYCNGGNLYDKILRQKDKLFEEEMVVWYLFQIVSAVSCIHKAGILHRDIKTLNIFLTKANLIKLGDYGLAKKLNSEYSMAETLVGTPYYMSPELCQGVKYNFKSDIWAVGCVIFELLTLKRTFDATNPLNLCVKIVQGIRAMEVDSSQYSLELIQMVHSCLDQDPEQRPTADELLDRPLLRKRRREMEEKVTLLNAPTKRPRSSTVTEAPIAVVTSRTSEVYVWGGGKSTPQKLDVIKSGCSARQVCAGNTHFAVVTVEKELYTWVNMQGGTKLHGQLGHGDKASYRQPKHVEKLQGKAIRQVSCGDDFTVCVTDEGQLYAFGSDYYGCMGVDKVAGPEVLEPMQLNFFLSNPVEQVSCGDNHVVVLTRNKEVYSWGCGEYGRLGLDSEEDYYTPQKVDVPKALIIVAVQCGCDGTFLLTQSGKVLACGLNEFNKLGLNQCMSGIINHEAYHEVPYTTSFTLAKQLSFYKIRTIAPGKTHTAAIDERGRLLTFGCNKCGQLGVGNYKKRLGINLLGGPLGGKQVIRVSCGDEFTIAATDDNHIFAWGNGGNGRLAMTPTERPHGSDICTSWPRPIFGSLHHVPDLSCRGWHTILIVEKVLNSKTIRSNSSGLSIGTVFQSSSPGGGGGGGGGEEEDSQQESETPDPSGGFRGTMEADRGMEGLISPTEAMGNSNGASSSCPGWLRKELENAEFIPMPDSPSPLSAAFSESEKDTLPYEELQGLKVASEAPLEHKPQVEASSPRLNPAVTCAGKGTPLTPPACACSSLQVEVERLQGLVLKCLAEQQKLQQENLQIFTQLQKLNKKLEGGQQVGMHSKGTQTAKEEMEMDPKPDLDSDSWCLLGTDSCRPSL
# Sphingosine kinase 1 (Homo sapiens), sequence (Q9NYA1 whole entry): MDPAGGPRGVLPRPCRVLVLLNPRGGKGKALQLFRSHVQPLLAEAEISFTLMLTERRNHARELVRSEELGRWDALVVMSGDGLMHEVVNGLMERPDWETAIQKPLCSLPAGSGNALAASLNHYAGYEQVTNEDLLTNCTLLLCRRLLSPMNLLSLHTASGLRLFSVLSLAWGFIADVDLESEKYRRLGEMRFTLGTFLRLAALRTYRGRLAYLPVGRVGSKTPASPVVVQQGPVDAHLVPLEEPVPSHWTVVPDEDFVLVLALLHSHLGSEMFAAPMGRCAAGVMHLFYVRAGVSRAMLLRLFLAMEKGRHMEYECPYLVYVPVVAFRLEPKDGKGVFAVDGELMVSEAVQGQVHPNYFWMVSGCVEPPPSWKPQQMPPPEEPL
compound,measurement,setting,value
O=C1NC(=O)C(N2CCc3ccccc32)=C1c1ccc(Cl)cc1,inhibition,[1],2.74%
same,inhibition,[2],0.69%
same,inhibition,[3],0.87%
same,inhibition,[4],1.59%
same,inhibition,[5],-1.39%
same,inhibition,[6],5.45%
same,inhibition,[7],4.39%
same,inhibition,[8],5.07%
same,inhibition,[9],4.89%
same,inhibition,[10],3.79%
same,inhibition,[11],3.58%
same,inhibition,[12],3.18%
same,inhibition,[13],2.69%
same,inhibition,[14],6.49%
same,inhibition,[15],7.76%
same,inhibition,[16],-0.04%
same,inhibition,[17],-0.02%
same,inhibition,[18],6.9%
same,inhibition,[19],4.24%
same,inhibition,[20],5.67%
